The list is not random: actives were taken first. Their share in the collection is about 10%.
HP1b binding inh: blocks HP1-beta chromodomain binding to methylated histone tails; P83916; AlphaScreen HP1-beta / biotin-H3K9me3 peptide binding; Potency, µM (series often up to 114 µM), for inactives: top-dose activity change, negative = inhibition, actives largely listed as inhibitors; 390,000 compounds, 0.56% hits; AID 540317; further: potency means the concentration at half of the fitted maximal effect; nearly all actives have a fitted effect of over 70% in size
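HP1-beta protein (50 nM final) preincubated 30 min at room temperature with biotinylated H3(1-18)K9me3 peptide (50 nM) in PBS pH 7.4, 0.01% Tween-20, then compound added for 30 min. AlphaScreen streptavidin donor/nickel chelate acceptor beads (10 ug/mL final), 30 min dark, luminescence read.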
JMJD2A Tudor: blocks the human JMJD2A Tudor domain. O75164. AlphaScreen JMJD2A-Tudor / H3K4me3 peptide binding. Potency, µM (doses to about 114 µM), for inactives: top-dose activity change, negative = inhibition, hits mostly inhibitors. 390,000 compounds, 4.4% hits. AID 504339; further: potency means the concentration at half of the fitted maximal effect; on the % scale 0 is the no-effect control and ±100 the full control effect; nearly all actives have a fitted effect of over 50% in size
Target sequence (O75164 whole entry, looked up, the tested form may be a part): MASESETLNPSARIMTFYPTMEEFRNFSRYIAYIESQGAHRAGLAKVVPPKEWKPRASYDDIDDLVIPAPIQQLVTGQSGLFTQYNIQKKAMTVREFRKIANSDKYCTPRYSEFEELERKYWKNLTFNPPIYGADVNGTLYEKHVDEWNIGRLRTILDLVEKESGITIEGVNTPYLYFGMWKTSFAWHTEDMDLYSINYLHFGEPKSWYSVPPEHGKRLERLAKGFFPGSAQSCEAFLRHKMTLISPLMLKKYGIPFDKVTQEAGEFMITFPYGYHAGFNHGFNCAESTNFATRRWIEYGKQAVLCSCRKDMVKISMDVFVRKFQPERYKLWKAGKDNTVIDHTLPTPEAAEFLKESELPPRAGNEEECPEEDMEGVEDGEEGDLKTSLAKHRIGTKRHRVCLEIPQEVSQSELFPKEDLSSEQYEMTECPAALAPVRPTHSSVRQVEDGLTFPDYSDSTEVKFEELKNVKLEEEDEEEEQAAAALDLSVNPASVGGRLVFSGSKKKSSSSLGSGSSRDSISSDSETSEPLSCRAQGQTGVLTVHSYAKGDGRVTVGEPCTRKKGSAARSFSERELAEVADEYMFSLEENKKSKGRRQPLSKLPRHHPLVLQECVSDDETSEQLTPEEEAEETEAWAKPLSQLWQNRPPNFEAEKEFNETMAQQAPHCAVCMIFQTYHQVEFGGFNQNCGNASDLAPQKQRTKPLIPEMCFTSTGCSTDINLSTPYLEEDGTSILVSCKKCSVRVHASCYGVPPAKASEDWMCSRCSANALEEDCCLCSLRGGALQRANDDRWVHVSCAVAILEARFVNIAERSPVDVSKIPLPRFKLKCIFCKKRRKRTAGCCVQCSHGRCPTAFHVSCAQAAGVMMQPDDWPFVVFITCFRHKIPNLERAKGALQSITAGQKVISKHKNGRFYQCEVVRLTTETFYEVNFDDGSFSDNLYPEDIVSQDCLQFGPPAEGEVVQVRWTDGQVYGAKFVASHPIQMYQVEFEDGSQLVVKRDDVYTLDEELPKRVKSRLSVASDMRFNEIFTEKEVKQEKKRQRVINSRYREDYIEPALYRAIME
Six1-Eya2 inh: inhibitors of human Six1/Eya2 interaction. Q15475+O00167. AlphaScreen GST-Six1/His-Eya2 binding, biochemical; hits give low values. activity change, % (concentration not given with the values). 360,000 compounds, 0.56% hits. AID 651725; in the data active means activity change below about -65%; inconclusive means mostly about -30% to -63%; further: on the % scale 0 is the no-effect control and ±100 the full control effect
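Compounds are tested against tagged Six1 and Eya2 proteins bridged by glutathione donor and nickel acceptor beads; after a one-hour incubation at 37 °C without light, AlphaScreen emission is recorded.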
BAZ2B block: inhibitors of human BAZ2B bromodomain; AlphaScreen BAZ2B-H3K14Ac peptide displacement; AID 504333; 360,000 compounds, 4.4% hits; Potency, µM (titrated, usually from 114 µM), for the others: at the highest dose activity change, negative = inhibition, usual class: inhibitors; further: potency means the concentration at half of the fitted maximal effect; on the % scale 0 is the no-effect control and ±100 the full control effect; nearly all actives have a fitted effect of over 60% in size
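Complex of BAZ2B and biotin-H3K14Ac (50 nM apiece) forms over 30 min at RT, then faces library compounds up to 110 uM for another 30 min; AlphaScreen beads added, 20 min dark incubation, luminescence read.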
CtBP-E1A inh: blocks the CtBP interaction with E1A; AlphaScreen GST-E1A/His-CtBP binding, 1536-well; hits give low values; activity change, % (no concentration beside the values); 340,000 compounds, 0.49% hits; in the data active means activity change below about -65%; inconclusive means mostly about -30% to -63%; further: on the % scale 0 is the no-effect control and ±100 the full control effect
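Protein mix (5X: 125 nM each GST-E1A, His-CtBP) was incubated with pinned compound 2 h at 37 deg C in dark, in 50 mM Tris pH 8.0 buffer with 300 mM NaCl. Glutathione donor and nickel acceptor beads followed; AlphaScreen signal read after 1 h.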
G9a block: G9a (human) methyltransferase inhibition | G9a H3K9 monomethylation, AlphaScreen, 2 h | Potency, µM (highest dose often 102 µM), inactives show at the highest dose activity, negative = inhibition, hits mostly inhibitors | 350,000 compounds, 8.8% hits | AID 504332; further: potency means the concentration at half of the fitted maximal effect; on the % scale 0 is the no-effect control and ±100 the full control effect; nearly all actives have a fitted effect of over 75% in size
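Methyltransferase reactions run at room temperature for 2 h (20 nM enzyme, 500 nM biotin-H3K9 peptide, 20 uM SAM) after a 15 min compound preincubation; product detected by AlphaScreen beads and anti-H3K9me1 antibody.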
* marks the source's active call; other numbers are inactive results; ? = inconclusive; . = not tested or not shown; [ ] = another dose, or the depositor's remark. Unless noted, the call rests on the fitted dose curve; in most records, active means well fitted inhibition curve with a large enough effect; inconclusive means small, poorly fitted or top-dose-only effect; inactive means no such curve, though single readings can be large or run the other way.

SMILES	HP1b binding inh	JMJD2A Tudor	Six1-Eya2 inh	BAZ2B block	CtBP-E1A inh	G9a block
COc1ccc(N2CCN(C(=O)CSc3nnc(-c4cc5ccccc5cc4O)n3C)CC2)cc1	-3%	?	?	6%	?	17%
CCOc1ccc(CNc2nc3ccccc3n2C)cc1	36%	-12%	10	-1%	.	.
CCOC(=O)CSc1nc2ccc(N)cc2s1	28%	-18%	0	-6%	4	32µM*
Cc1c(Cl)cccc1NC(=O)CCN1C(=O)c2ccccc2Sc2ncccc21	-6%	-22%	.	-15%	.	-10%[59 µM]
N#CN=c1snc(-c2ccccc2)n1-c1ccc(Br)cc1	23%[57 µM]	-20%[57.1 µM]	.	.	.	.
c1ccc(COc2ccc(OCCCn3cncn3)cc2)cc1	52%	3%	-2	-17%	-3	-6%[59 µM]
COc1cccc(OC)c1OCCCOc1c(OC)cccc1OC	85%	-14%	1	11%	6	10%[59 µM]
CC(C)C(CCNC(=O)CN1C(=O)c2ccccc2C1=O)c1ccco1 (configuration not stated)	34%	-19%	-1	-2%	1	-26%[59 µM]
C=C1c2ccccc2O[C@H](C(=O)OCC)[C@@H]1CCC(C)C (tested in a mixture with another compound)	.	.	.	.	.	42%
CCN(CC)CCN(Cc1cc2ccc(C)c(C)c2[nH]c1=O)C(=S)NCc1ccco1	?	?	-6	?	3	50µM*
COC(=O)c1ccc(CSc2nc3c(cnn3-c3ccc(C)c(C)c3)c(=O)[nH]2)o1	-2%	50µM*	5	-1%	6	-6%[59 µM]
CCOc1ccccc1NC(=O)c1nc(S(=O)(=O)Cc2ccccc2)ncc1Cl	4%[57 µM]	-29%	-1	-30%	.	40µM*
CN(C)C(=S)c1ccccc1	?	?	0	-11%	3	10µM*
CCOc1ccc(N=C2NN=C(c3cc(C)n(CC4CCCO4)c3C)CS2)cc1 (configuration not stated)	?	?	2	71µM*	0	16µM*
COc1ccc(OC)c(NC(=O)N2CCN(Cc3nc4ccc(C)cc4o3)CC2)c1	-4%	-18%	.	?	.	8%[59 µM]
CN1CCN(c2ccc(-c3nc(-c4ccccc4)no3)cc2[N+](=O)[O-])CC1	14%	-27%	.	?	.	-1%[59 µM]
CCN(CC)C(=O)NC1CC2CCCC(C1)N2Cc1ccccc1 (configuration not stated)	-11%	-4%[57.1 µM]	-2	5%	-3	2.8µM*
Cc1ccc([N+](=O)[O-])cc1S(=O)(=O)NCCc1c(C)[nH]c2ccccc12	-31%	?	-9	50µM*	6	?
COc1ccc(Nc2ccc3cc(S(=O)(=O)N4CCCC4)ccc3n2)cc1OC	22%	?	.	?	.	14µM*
CN1CCN(C(=O)c2ccc(Cn3cc(Cl)cn3)o2)CC1	31%	-1%	-6	3%	5	71µM*
Nc1cc(=O)nc(SCC(=O)Nc2ccc(F)cc2)n1-c1ccc(Cl)cc1	24%	-8%	.	-16%	.	6%[59 µM]
CCOc1ccc2nc(NC(=O)CS(=O)(=O)c3ccc(Cl)cc3)sc2c1	26%	-31%	.	-14%	.	-27%[59 µM]
O=S(=O)(Nc1cccc2cccnc12)c1cccs1	29%	79µM*	.	.	.	.
O=C(NNC(=S)Nc1ccc(Br)cc1)c1ccc(N2CCOCC2)c([N+](=O)[O-])c1	?	?	-26	-26%	-1	11µM*
CCOc1cc(C2Sc3ccccc3NC3=C2C(=O)c2ccccc23)ccc1O (configuration not stated)	?	14µM*	.	.	.	13µM*
SMILES	HP1b binding inh	JMJD2A Tudor	Six1-Eya2 inh	BAZ2B block	CtBP-E1A inh	G9a block
Cc1ccc2oc(C(=O)Nc3c(C(=O)Nc4ccccc4)oc4ccccc34)cc(=O)c2c1	32%	-20%	.	3%	.	-6%[59 µM]
CC(Oc1cccc(Cl)c1)C(=O)Nc1ccccc1N1CCCC1 (configuration not stated)	-4%	?	-22	-7%	-15	50µM*
CCCOc1cccc(C2c3c(oc4ccc(F)cc4c3=O)C(=O)N2c2nc(C)c(C(C)=O)s2)c1 (configuration not stated)	15%	-10%	.	-4%	.	-4%[59 µM]
COc1ccc(CNC(=O)C2CCN(S(=O)(=O)c3cccc(-c4noc(C)n4)c3)CC2)cc1	2%	-24%	.	-29%	.	0%[59 µM]
COc1ccccc1CNc1nc(-c2cc(C)n(C)c2C)cs1	-37%	40µM*	-2	40µM*	-4	10µM*
NNc1ncnc2sc3c(c12)CCC3	-2%	22µM*	?	18µM*	-23	-13%
CC(C)[C@H]1c2ccc(F)cc2CC[C@@]1(CCN(C)CCCc1nc2ccccc2[nH]1)OC(=O)C1CC1	.	.	.	.	.	13µM*
COc1ccc(N=C2SCC(c3ccc(C)cc3)=NN2CCO)cc1	-10%	-34%	-5	?	-16	50µM*
O=S(=O)(Nc1cccc2cccnc12)c1ccccc1O	.	32µM*	.	.	.	.
CC(=O)c1ccc(N2CCN(C(=O)c3cc4cc5cc(C)ccc5nc4s3)CC2)cc1	21%[57 µM]	-12%	.	2%	.	4%[59 µM]
O=C(CN1CCN(c2ccc(F)cc2)CC1)c1ccc2c(c1)OCO2	31%	-28%	-6	-24%	-1	32µM*
Cc1ccc(NCC(=O)Nc2ccc(Br)cc2)cc1C	37%	-15%	0	?	.	56µM*
Cc1cc(=O)[nH]c(N/N=C/c2ccc(O)c(O)c2)n1	10%[57 µM]	2.8µM*	?	4%	?	1%
CCN(CC)CCCNC(=S)N(Cc1cccnc1)Cc1cc2cccc(C)c2[nH]c1=O	13%	-9%	-2	-2%	-9	-2%
CN(C)c1ccc(N/C=C/C(=O)c2ccco2)cc1	-38%	?	?	35µM*	?	7.1µM*
CNC(=O)C1CCC(Cn2c(=O)c3sccc3n(CC(=O)N3CCCC3)c2=O)CC1 (configuration not stated)	34%	-10%	.	-3%	.	27%[59 µM]
CC(C)NC(=S)N=Nc1c(O)[nH]c2ccc([N+](=O)[O-])cc12	-22%	-18%	-68*	19%	22	?
O=c1cc(-c2ccc(O)c(O)c2)oc2cc(O[C@@H]3O[C@H](CO)[C@@H](O)[C@H](O)[C@H]3O)cc(O)c12	5%	13µM*	?	.	-10	.
Cc1ccccc1OCC(=O)NCC(=O)OCc1ccc2ccccc2c1	23%[57 µM]	-10%[57.1 µM]	.	.	.	.
COC(=O)c1cc2oc3ccccc3c2n1CC(=O)Nc1ccc(N(C)C)cc1	11%	?	.	-25%	.	?

High-throughput results deposited in PubChem BioAssay by National Center for Advancing Translational Sciences (NCATS).
